High-throughput results from PubChem BioAssay.
Sampled rows, rich in hits. Any-hit rate of the full collection: about 2.2%.
Ba/F3 V617F tox – lowers viability of Ba/F3 cells expressing EpoR and JAK2V617F; inhibition, % at 5.6 µM; ATP luminescence; actives 1.1% (n = 220,000); AID 1446;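 active means inhibition above the campaign mean plus 3 SD over all tested compounds, cut at about 24% in these data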;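 further: cytokine-independent growth of Ba/F3 cells driven by EpoR plus mutant JAK2; 0% = DMSO-treated cells and 100% = JAK inhibitor I control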
IEC-6 tox – counter-screen for KLF5 inhibitors: cytotoxicity in IEC-6 cells; actives 0.78% (n = 290,000); IEC-6 cytotoxicity, luminescence viability; inhibition, % at 5 µM; AID 1825; in the data active means inhibition above about 22%;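 further: 0% = plate median of test compound wells and 100% = cytotoxic reference compound wells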
aSyn UTR inh – 5' untranslated region of α-synuclein, MLPCN primary screen | alpha-synuclein 5'UTR reporter, inhibitor activity | inhibition, % (tested at 7.5 µM) | actives 0.82% (n = 300,000); in the data active means inhibition above about 60%;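 further: H4 neuroglioblastoma cells stably carrying SNCA 5'UTR luciferase fusion; 0% = DMSO wells and 100% = positive control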
APP transl inh – APP translation inhibition; AID 1285; inhibition, % at 2 µM; actives 0.82% (n = 190,000); SH-SY5Y APP 5'UTR-luciferase reporter, luminescence;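 active means inhibition above a set limit, derived from the sample mean plus 3 SD, cut at about 45% in these data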
KLF5 inh – inhibitors of KLF5 expression. actives 0.23% (n = 290,000). inhibition, % at 5 µM. DLD-1 KLF5 promoter-luciferase reporter, luminescence;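 active means inhibition above a per-plate limit of that plate's mean compound inhibition plus 3 SD, cut at about 60% in these data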;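 further: 0% = DMSO wells and 100% = LY294002 at 200 µM; higher means less KLF5 promoter-driven luciferase light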
BaF3 parental – reduces parental Ba/F3 cell viability, JAK2V617F counter-screen; actives 1.1% (n = 220,000); CellTiter-Glo ATP luminescence; inhibition, % at 5.6 µM;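 active means inhibition above a per-campaign cutoff, the mean inhibition of all tested compounds plus 3 SD, cut at about 27% in these data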;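 further: 0% = DMSO wells and 100% = JAK Inhibitor I control wells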
Numbers without * were called inactive; ? = inconclusive; · = no result given.

SMILES | Ba/F3 V617F tox | IEC-6 tox | aSyn UTR inh | APP transl inh | KLF5 inh | BaF3 parental
COc1ccc(-c2cn3c(C)c(C(=O)Nc4cc(NC(C)=O)ccc4OC)sc3n2)cc1 | 48.7* | 20.9 | -35.5 | 24.5 | 42.0 | 43.9*
Cc1ccc(C(C)C)c(OCC(=O)NN=C2CCCCCCC2)c1 | -1.5 | 0.4 | 16.2 | 85.5* | -39.0 | 3.1
CCCCCCCNC(=O)C1(CC2CC(c3ccc(Cl)cc3)=NO2)CCN(C(=O)CCCCCBr)CC1 (stereo not drawn) | · | -2.1 | -2.0 | · | -6.7 | ·
CC(Oc1ccccc1)C(=O)Nc1ccc(C(N)=O)cc1 (stereo not drawn) | -2.3 | 4.4 | -16.1 | -10.4 | 6.1 | 0.3
Cc1ccc(Oc2ccc(-c3nc(N)nc(N)n3)cc2)cc1C | -5.1 | 5.6 | 5.5 | 92.4* | -19.6 | 3.9
Cc1cc(NC2CCCCC2)nc2ccccc12 | 6.2 | 18.7 | -42.6 | -4.3 | -33.5 | 6.4
COc1ccc(CNC(=O)CSc2nnc(-c3cccnc3)n2N)cc1 | 6.0 | 0.2 | 27.7 | -0.3 | 4.6 | 81.9*
CCc1nnc(N/N=C/c2cccs2)n1N | 2.7 | 94.4* | 14.8 | 14.4 | -18.1 | 0.3
O=S(=O)(NCCN1CCOCC1)c1cccc(C(F)(F)F)c1 | · | 2.8 | -5.0 | · | -39.3 | ·
O=C1CCC(C(=O)N(Cc2cccs2)C2(C(=O)NC3CCCCC3)CCCCC2)N1 (stereo not drawn) | -0.2 | -2.2 | -2.9 | -11.1 | -6.2 | 6.6
COC(=O)Cn1c(=NC(=O)CCS(=O)(=O)c2ccccc2)sc2c(OC)ccc(OC)c21 | · | 7.0 | 15.9 | · | -21.2 | ·
Cc1cc(C)c2nc3sc(C(=O)N4CCOCC4)c(N)c3cc2c1 | -5.2 | 3.1 | 87.8* | · | -14.8 | -2.1
CCOc1ccc(CC(=O)Nc2ccc(NC(=O)c3ccco3)cc2)cc1OCC | -1.1 | 1.0 | 65.9* | 8.7 | -13.6 | -0.5
O=C(CCN1CCN(c2ccccc2)CC1)N/N=C/c1ccccc1O | 0.8 | 4.7 | 70.6* | 16.9 | -9.2 | 4.8
CC(Nc1nc(N2CCNCC2)nc2ccccc12)c1ccccc1 (stereo not drawn) | 10.6 | 4.3 | 8.9 | -4.5 | -2.0 | 8.2
CCOc1ccc(N2C(=O)C(CC(=O)Nc3ccccc3)N(Cc3ccccn3)C2=S)cc1 (stereo not drawn) | 7.4 | 6.4 | 4.3 | -0.4 | 33.0 | 27.4*
O=C1c2ccccc2S(=O)(=O)c2cc(N3CCOCC3)ccc21 | · | · | 76.4* | · | · | ·
CCOCCCNC(=S)N(CCN(C)C)Cc1cc2cc3c(cc2[nH]c1=O)OCCO3 | · | 5.2 | -2.4 | · | -8.9 | ·
Cc1ccc(OCC(=O)Nc2ccc3c(c2)nc(CCN2CCN(C)CC2)n3C)cc1 | -0.4 | -1.4 | 105.3* | · | -8.4 | 1.9
N/C(=N\OC(=O)c1ccccc1[N+](=O)[O-])c1ccccn1 | 0.2 | 4.9 | -103.8 | -103.6 | -133.3 | 36.8*
Clc1cccc(-c2nc(-c3ccccn3)no2)c1 | -1.2 | 2.0 | 93.3* | -97.1 | -71.4 | 4.2
Cc1cc(C)c2c(c1)/C(=N/NS(=O)(=O)c1ccc(Br)cc1)CCC2 | -4.6 | 2.9 | -0.3 | 81.0* | -2.8 | 1.1
CCOc1ccc(NS(=O)(=O)c2ccc(C(=O)N3CCN(c4ncccn4)CC3)cc2)cc1 | 20.8 | 0.1 | 14.7 | 5.8 | -16.4 | 31.3*
CCOC(=O)c1sc2c(c1C)c(=O)n(Cc1ccccc1)c(=O)n2CCN(C)C | · | 1.0 | 13.9 | · | 4.7 | ·
Cc1ccc(CN=C(N)Nc2nc(C)cc(C)n2)cc1 | 80.6* | 48.0* | 117.0* | 70.8* | -22.6 | 77.3*
SMILES | Ba/F3 V617F tox | IEC-6 tox | aSyn UTR inh | APP transl inh | KLF5 inh | BaF3 parental
CCc1nn(C(C)C(=O)NCc2cccc(OC)c2)c(=O)c2cc3occc3n12 (stereo not drawn) | · | 1.5 | -2.8 | · | -10.8 | ·
O=C1c2ccccc2S(=O)(=O)N1Cc1nc2ccccc2s1 | 1.9 | 6.3 | 111.7* | 8.0 | -8.7 | 3.6
CC[n+]1c(/C=C/N(C)c2ccccc2)oc2ccc(Cl)cc21 | 54.1* | 0.0 | 18.0 | -10.1 | 5.6 | 59.0*
O=C(Cc1nc2ccccc2[nH]1)c1cccc([N+](=O)[O-])c1 | -4.5 | -2.7 | -22.7 | · | -26.0 | 0.8
O=C(CSc1nnc(COc2ccc(Cl)cc2)o1)N1c2ccccc2CCc2ccccc21 | 24.8* | 11.7 | ? | -0.2 | -19.7 | 46.3*
CCOc1ccc(S(=O)(=O)N(CC(=O)Nc2cccnc2)c2ccc(F)cc2)cc1 | · | 10.8 | 2.1 | · | -11.7 | ·
O=C(Nc1cc(S(=O)(=O)N2CCOCC2)ccc1-n1cncn1)c1ccc(Cl)cc1 | -3.2 | -4.6 | -8.4 | · | -33.6 | -0.8
Cn1nc(CC(=O)Nc2ccc3c(c2)OCCO3)c2ccccc2c1=O | 48.2* | 8.2 | 15.9 | 4.7 | 17.5 | 53.0*
O=C(Nc1ccc(Cl)cc1)/C(=C/c1ccc([N+](=O)[O-])cc1)c1nc2ccccc2s1 | -2.4 | 1.2 | · | 96.0* | 3.8 | -1.5
N=c1ccn(Cc2cccc(F)c2)cc1 | 70.9* | -1.0 | 17.4 | · | 15.9 | 66.4*
COc1cccc(Sc2ccccc2/C=N/NC(N)=O)c1 | 3.0 | 6.7 | 16.1 | 65.2* | 16.0 | 7.4
Cc1cc(-c2nnc3n2N=C(c2ccccc2Br)CS3)n[nH]1 | 10.5 | -4.8 | 5.5 | · | -21.8 | 19.0
CCOC(=O)c1sc(NS(=O)(=O)c2ccccc2)nc1C | 1.2 | -0.4 | 11.9 | -1.5 | -19.4 | 1.2
Cc1ccc(O)c(NC(=O)CCC2CCCCC2)c1 | 72.8* | -1.7 | -152.0 | -63.8 | -104.7 | 58.2*
O=C(c1ccco1)N1N=C(c2ccc(Br)cc2)CC1(O)C(F)(F)F (stereo not drawn) | 3.0 | 7.7 | 8.4 | 10.8 | -14.9 | 73.9*
Cc1cccc(Cc2cnc(NC(=O)C3=NCCN3)s2)c1 | -0.1 | -0.7 | -2.7 | 18.6 | -2.2 | 8.0
C/C(N)=C(/C#N)C(=O)COC(=O)CCSc1ccccc1Cl | -2.5 | 0.9 | -5.6 | 81.1* | -13.2 | 2.3
Cc1cc(-c2ccccc2)nc2[n+]1CCN2C | 67.9* | -3.4 | -7.8 | -11.5 | -5.5 | 61.8*
CCC(=O)Nc1nc2ccccc2n1CCN1CCOCC1 | -2.7 | -1.7 | -31.3 | -19.6 | -29.1 | 1.2
O=C(CN1C(=O)c2ccccc2S1(=O)=O)NCc1ccccc1Cl | -2.7 | 1.0 | -4.1 | -8.1 | -42.6 | 0.3
O=C(Cn1cnc2ccccc2c1=O)N1CCOCC1 | -0.6 | 1.3 | 20.1 | 50.5* | 16.3 | -2.2
C/C(CC(=O)Nc1c(C)cc(C)cc1C)=N\NC(=O)Cc1ccccc1 | · | -1.9 | 8.2 | · | -19.6 | ·
COc1ccc(C2C(=O)c3ccccc3C2=O)c(OC)c1 | -1.6 | 1.0 | -265.4 | -10.2 | -21.9 | -0.7
Cc1ccc(NC(=O)CSc2nc(=O)n(CCN3CCOCC3)c3c2CCCC3)cc1 | · | · | -7.7 | · | · | ·
COn1c(C)c(C(C)=O)c2c3nonc3ccc21 | 1.8 | 2.3 | 11.7 | -3.7 | -33.6 | 96.4*
Cc1ccc(NC(=O)c2cc(C)n(-c3ccccc3)c2C)cc1 | 0.3 | -1.6 | 105.6* | -52.3 | 49.7 | 5.9
NC(=NCCCCCCN=C(N)/N=C(\N)Nc1ccc(Cl)cc1)/N=C(\N)Nc1ccc(Cl)cc1 | · | 3.8 | 96.1* | · | -12.2 | ·
O=C(C[N+]1(CC#Cc2ccccc2)CCCCC1)c1ccccc1 | 25.0* | 2.2 | -23.2 | -11.9 | -6.8 | 34.0*
